In the supplement of paper PMC13380429 one finds SARS-CoV-2 infection rate data, which are given here for 15 molecules.

Structures are written as SMILES. Values without a mark were called inactive.

The subject of the assay is Vero E6 infected with SARS-CoV-2. In words: SARS-CoV-2 infection rate relative to infected DMSO; higher = more infection, active = 60 or less. The note with it: 24 h.
For `Nc1nc(-c2nn(Cc3ccccc3F)c3ncccc23)ncc1C1CC1` (0.833333 µM), the SARS-CoV-2 infection rate is 102%. To `N#Cc1ccc(Cn2cncc2CN2CCN(c3cccc(Cl)c3)C(=O)C2)cc1` (10 µM) belongs 95%. As to `CCNCC(O)c1cccc(O)c1` (stereo not given) [etilefrine] (10 µM), the SARS-CoV-2 infection rate is 100%. For `CC[C@@H](C)N(C)C(=O)c1cc2ccccc2c(-c2ccccc2Cl)n1` (10 µM), the SARS-CoV-2 infection rate was 111%.

As for `Oc1ccc(CC2NCCc3cc(O)c(O)cc32)cc1` (stereo not given) [higenamine] (0.833333 µM), the SARS-CoV-2 infection rate is 103%.

As for `O=C(Cn1ccnc1[N+](=O)[O-])NCc1ccccc1` [benznidazole] (10 µM), the SARS-CoV-2 infection rate is 112%. For `CCCCN1CCC(CNC(=O)c2c3n(c4ccccc24)CCCO3)CC1` [piboserod] (10 µM), the SARS-CoV-2 infection rate is 92.5%. The value for `CNC(=O)c1cc(Oc2ccc(NC(=O)Nc3cc(C(C)(C)C)nn3-c3ccc4ncccc4c3)c(F)c2)ccn1` [rebastinib] (0.833333 µM) was 106%; that for `CC1(C)C(/C=C/C=C/C=C/C=C2\N(CCCCS(=O)(=O)O)c3ccc4ccccc4c3C2(C)C)=[N+](CCCCS(=O)(=O)[O-])c2ccc3ccccc3c21` [indocyanine-green] (10 µM) was 109%; that for `CCc1cnn2c(NCc3ccc[n+]([O-])c3)cc(N3CCCC[C@H]3CCO)nc12` [dinaciclib] (0.833333 µM) was 116%.

Take `C[N+](C)(C)CCOP(=O)(O)OC[C@H](O)CO` [choline-alfoscerate] (10 µM): the SARS-CoV-2 infection rate was 114%. To `Oc1cccc(-c2nc(N3CCOCC3)c3oc4ncccc4c3n2)c1` (10 µM) belongs 118%; to `CC(C)=CCC/C(C)=C/CC/C(C)=C/C=C/C(C)=C/C(=O)O` [peretinoin] (10 µM), 108%. The value for `COc1ccc(Cc2cnc(N)nc2N)cc1OC` [diaveridine] (10 µM) was 101%. To `O=C(O[C@H]1C[C@H]2CC[C@@H](C1)[N+]21CCCC1)C(O)(c1ccccc1)c1ccccc1` [trospium] (10 µM) belongs 102%.
